POLK inh = DNA polymerase kappa (human) inhibition. Potency, µM (doses to about 107 µM), without a hit: top-dose activity, negative = inhibition, usual class: inhibitors. 0.53% of 400,000 active. Q9UBT6. purified Pol kappa, fluorescent DNA synthesis assay, 10 min; note: % is set by controls: 0 for no effect and ±100 for the full control effect
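10 nM Pol kappa was preincubated with compounds for 15 min at room temperature. Reaction started with 50 nM (final) substrate. Fluorescence read kinetically at 0 and 10 min.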
Pol iota inh = blocks human DNA polymerase iota activity; Pol iota fluorescent replication assay, 10 min; Q9UNA4; AID 588590; Potency, µM (titrated, usually from 115 µM), for inactives: top-dose activity, negative = inhibition, most hits filed as inhibitors; 1% of 390,000 active
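Pol iota at 10 nM preincubated 15 min with compounds at room temperature; reaction started with fluorescent substrate, 50 nM final. Fluorescence read kinetically at 0 and 10 min; buffer-only wells as negative control.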
L3MBTL1 block = L3MBTL1 (human) inhibition; Q9Y468; AlphaScreen L3MBTL1–H3K9me1 peptide binding; Potency, µM (series often up to 57.1 µM), for the others: at the top dose activity, negative = inhibition, hits mostly inhibitors; 0.66% of 230,000 active; AID 485360; note: % is set by controls: 0 for no effect and ±100 for the full control effect; nearly all actives have a fitted effect of over 60% in size
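Read-out is AlphaScreen signal from streptavidin donor and nickel chelate acceptor beads (10 ug/mL final each) bridging L3MBTL1 (50 nM) and biotinylated K9-monomethylated H3(1-15) peptide (75 nM), after 30 min compound exposure at room temperature.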
Pol eta inh = DNA polymerase eta (human) inhibition | Q9Y253 | recombinant Pol eta, fluorescent DNA replication assay | Potency, µM (doses to about 114 µM), for the others: top-dose activity change, negative = inhibition, hits mostly inhibitors | 1.2% of 390,000 active | AID 588591; note: % is set by controls: 0 for no effect and ±100 for the full control effect
Target sequence (Q9Y253 whole entry, looked up): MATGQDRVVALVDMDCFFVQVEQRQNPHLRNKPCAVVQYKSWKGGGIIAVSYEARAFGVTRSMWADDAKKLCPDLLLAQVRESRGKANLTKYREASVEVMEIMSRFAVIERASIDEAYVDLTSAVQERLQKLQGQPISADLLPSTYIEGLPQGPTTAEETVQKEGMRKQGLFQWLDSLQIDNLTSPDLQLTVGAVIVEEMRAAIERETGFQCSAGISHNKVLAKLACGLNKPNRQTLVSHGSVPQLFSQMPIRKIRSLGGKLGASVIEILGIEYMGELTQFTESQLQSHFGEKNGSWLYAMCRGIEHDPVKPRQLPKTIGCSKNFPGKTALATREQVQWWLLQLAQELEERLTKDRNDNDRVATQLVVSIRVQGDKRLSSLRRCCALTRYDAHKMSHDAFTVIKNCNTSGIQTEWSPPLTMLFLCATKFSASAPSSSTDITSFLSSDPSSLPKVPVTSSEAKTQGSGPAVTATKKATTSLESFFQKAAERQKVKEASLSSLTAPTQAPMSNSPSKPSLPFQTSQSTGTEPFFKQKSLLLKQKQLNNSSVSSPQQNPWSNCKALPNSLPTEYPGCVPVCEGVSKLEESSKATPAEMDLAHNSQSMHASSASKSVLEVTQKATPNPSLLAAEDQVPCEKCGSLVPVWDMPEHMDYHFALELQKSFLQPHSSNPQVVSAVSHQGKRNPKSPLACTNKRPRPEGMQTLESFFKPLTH
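Pol eta (10 nM) was preincubated with compounds for 15 min at room temperature, after which fluorescent replication substrate (50 nM final) was added to start the reaction. Fluorescence was read kinetically at 0 and 10 min.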
POLB inh = DNA polymerase beta (human) inhibition | P06746 | 1.3% of 340,000 active | AID 485314 | Potency, µM (highest dose often 114 µM), for inactives: at the top dose activity change, negative = inhibition, hits mostly inhibitors | Pol beta primer extension/strand displacement, fluorescence kinetic; note: % is set by controls: 0 for no effect and ±100 for the full control effect
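Pol beta (10 nM) was preincubated with compound for 15 min at room temperature. The reaction was then started with 50 nM substrate and read immediately and after a further 10 min at room temperature.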
* hit, by the source's call; ? = inconclusive; · = no result shown; [ ] = remark or other dose. Rows were chosen to be rich in hits. Some 2.4% of all compounds tested hit in one or more screens of this group. Calls come from the whole dose curve; as a rule, active = well fitted curve in the direction sought with a large enough effect; inconclusive = small, poorly fitted or top-dose-only effect, or another doubt; inactive = no such curve, though single readings can be large; an effect the other way counts as inactive or inconclusive. Potency is the fitted concentration of half-maximal effect.

SMILES	POLK inh	Pol iota inh	L3MBTL1 block	Pol eta inh	POLB inh
O=C(c1ccc2c(=O)n3c(nc2c1)CCCCC3)N1CCN(C(c2ccccc2)c2ccccc2)CC1	-3.1%	89.1µM*	·	-14.0%	24.2%
CCCCCCC[n+]1ccc(C)c2ccccc21	-5.3%	22.1%	·	·	·
CC1=C(CO)C(=O)OC([C@@H](C)C2CC[C@H]3C4C[C@H]5O[C@]56[C@@H](O)C=CC(=O)[C@]6(C)C4CC[C@]23C)C1 (some centres not stated)	-18.0%	?	·	50.1µM*	?
Cc1cnc2c(C)cccc2c1C	0.0%	-2.5%	·	·	·
C#CCOCCOCCOCCNc1nc(N2CCN(C(=O)[C@H]([C@@H](C)CC)n3cc([C@@H](N)CC(C)C)nn3)CC2)nc(N2CCN(C(=O)[C@H](Cc3cc4ccccc4[nH]3)n3cc([C@@H](N)Cc4ccc(O)cc4)nn3)CC2)n1	-7.9%	?	-18.2%	-15.4%	-28.6%
O=C(CSc1ccccn1)Nc1cccc(NC(=O)CSc2ccccn2)n1	-18.6%	?	·	-5.7%	10µM*
Cc1ccc(C(=O)ONc2ccc(N=NC(=O)c3ccccc3O)cc2)cc1	-20.7%	2.0%	·	8.91µM*	6.5%
CCOC(=O)c1cc(S(=O)(=O)N2CCN(c3ccccc3OC)CC2)[nH]n1	-6.1%[60.1 µM]	?	·	-8.4%	29.1%
Cc1c2c(=O)n(-c3nc4ccccc4s3)nc-2cc(O)n1Cc1ccccc1	?	35.5µM*	·	44.7µM*	?
CCc1ccc(CNC(=O)C(C)n2ccc3cc(S(=O)(=O)N4CCCCCC4)ccc32)cc1 (configuration not stated)	-8.4%	22.6%	·	-19.4%	-0.7%
CCC(C)NC(=O)Cn1c(=O)n(CC2CCC(C(=O)NC)CC2)c(=O)c2sccc21 (configuration not stated)	5.0%	-4.0%	·	0.3%	2.4%
CCCOC(=O)C1=C(C)CS[C@@H]2[C@H](NC(=O)COc3ccccc3)C(=O)N12	-28.8%	9.6%	·	·	·
Oc1cc(NCCc2cccnc2)cc2cccnc12	-27.1%	35.5µM*	28.2µM*	-5.5%	·
CCCNC(=S)N1CCN(C(c2ccccc2)c2ccccc2)CC1	-10.9%	-8.6%	-7.8%	?	56.2µM*
CCOc1ccc(N=Cc2c(C)[nH]n(-c3nc4ccccc4[nH]3)c2=O)cc1	?	5.2%	-13.2%	15.8µM*	22.4µM*
COC(=O)[C@@H]1CCCN1S(=O)(=O)Cc1ccccc1	12.4%	5.3%	·	·	·
O=C1c2ccccc2-c2n[nH]c3cccc1c23	?	?	·	?	31.6µM*
O=C(CCC1CC(=O)Nc2ccccc21)NCc1ccccc1 (configuration not stated)	-20.6%	?	·	89.1µM*	-10.8%
O=C(N/N=C/c1cc(Cl)ccc1O)c1ccc(Br)cc1	?	?	-27.8%	?	10µM*
CC(C)N1C(=O)S/C(=C/c2ccccc2OCc2ccc(C(=O)O)cc2)C1=O	?	?	-16.5%	89.1µM*	0.6%
Cc1sc2ccccc2[n+]1CCCCI	-21.4%	?	·	·	·
COC(=O)c1[nH]c2c(c1C)C(=O)CC(c1cccs1)C2 (configuration not stated)	-8.0%	0.4%	·	-7.8%	0.2%
CCN1CC2=C(OC(N)=C(C#N)C2c2cccs2)/C(=C\c2cccs2)C1 (configuration not stated)	-24.1%	39.8µM*	·	-27.2%	6.9%
Cc1ccc(C)n1-c1cccc(NC(=O)c2ccccc2)c1	-13.4%	0.6%	3.6%	?	15.8µM*
Cc1csc[n+]1CC(=O)c1ccc(I)cc1	-15.6%	-0.3%	·	·	·
SMILES	POLK inh	Pol iota inh	L3MBTL1 block	Pol eta inh	POLB inh
O=C(c1ccccc1)N1CCc2cc(CNS(=O)(=O)c3ccc(Cl)s3)ccc21	-11.7%[60.1 µM]	38.9%	·	-15.0%	1.1%
O=C(Cn1cc([N+](=O)[O-])ccc1=O)NCC(=O)Nc1ccc(F)c(F)c1F	-1.8%	-12.6%	6.3%	2.4%	·
O=C(N/N=C/c1ccccn1)c1cc(-c2ccc(Br)s2)[nH]n1	-22.1%	-11.8%	·	-29.4%	10µM*
Cc1nn(C)cc1C1C(C#N)=C(N)N(c2cccnc2)C2=C1C(=O)CCC2 (configuration not stated)	-10.1%	220.4%	-1.3%	-13.3%	37.5%
C#CCSc1nnc(-c2cccc3ccccc23)o1	-11.5%	-14.5%[58.9 µM]	·	-8.9%	·
CCn1c(SCC(=O)N/N=C/C=C\c2ccco2)nc2ccccc21	-30.6%	?	31.6µM*	?	17.8µM*
Cc1ccc(SCCC(=O)NCc2ccncc2)cc1	-8.0%	15.2%	1.3%	-7.3%	3.2%
CN(C)/C=C/C(=O)c1ccc2noc(-c3ccccc3)c2c1	-18.4%	79.4µM*	·	?	?
O=C1C=C(c2ccccc2)C[C@H](c2cccs2)[C@H]1n1nnc([N+](=O)[O-])n1	-15.5%	-12.6%	-18.0%	?	-19.8%
O=C1C=C(O)CC(c2cccs2)C1 (configuration not stated)	-39.4%	?	-8.6%	-28.4%	28.2µM*
COc1ccc(C#Cc2c(-c3ccc(OC)cc3)oc3ccc(-c4ccc(OC)cc4)cc23)cc1	-13.6%	7.6%	·	-4.0%	·
COc1ccccc1CNC(=O)c1cc(S(=O)(=O)N2CCN(c3ccccc3)CC2)ccc1Cl	?	89.1µM*	·	-28.5%	·
c1ccc(OCc2nn3c(-c4n[nH]c5c4CCC5)nnc3s2)cc1	-26.5%	?	-14.0%	?	?
N#Cc1cccc(S(=O)(=O)N2CCN(S(=O)(=O)c3ccc4c(c3)OCCO4)CC2)c1	-21.7%	6.3%	·	·	·
O=C(O)c1cccc(NS(=O)(=O)c2ccc(Oc3ccc(S(=O)(=O)Nc4cccc(C(=O)O)c4)cc3)cc2)c1	-21.0%	30.4%	·	-10.6%	·
Cc1ccc(C)c(NNC(N)=S)c1	-16.9%	?	5.0%	-2.0%	5.0%
Cc1occc1-c1nnc(SCc2cc(=O)n3cc(Br)ccc3n2)n1C	-44.8%	?	-7.1%	?	44.7µM*
CCOC(=O)c1sc2ccccc2c1S(=O)(=O)N1CCN(c2cccc(C)c2C)CC1	-3.3%	28.4%	·	-14.0%	7.1%
O=c1cc(N2CCNCC2)oc2c(-c3ccccc3)cccc12	-8.6%[60.1 µM]	·	·	·	·
O=Cc1ccc(-c2cccc([N+](=O)[O-])c2)o1	-8.7%	-14.9%[58.9 µM]	10.2%	-18.9%	-1.9%
O=C1NN(c2ccc(F)c(Cl)c2)C(=O)/C1=C\c1cccc(OC(=O)c2cccs2)c1	?	?	·	20µM*	?
COc1ccccc1OCC(=O)OCC(=O)Nc1sccc1C(N)=O	-31.7%	?	-22.9%	25.1µM*	?
CCn1cc(C(=O)O)c(=O)c2cc(F)c(N3CCN(C(=O)Nc4ccccc4)CC3)cc21	-1.9%	-0.7%[58.9 µM]	-2.3%	-7.8%	-11.7%
CN(C)CCNC(=O)c1cccc2nc3c(ccc4ccccc43)nc12	?	79.4µM*	·	?	·
O=C1CSC(=S)N1c1ccc(F)c(Cl)c1	-13.6%	?	·	0.4%	-0.2%
